Test results as given in paper PMC4336329 (PLoS ONE, 2015).
Out of some 310,000 compounds screened, about 14,000 (4.5%) showed an effect of 50% or more. Effects have a minus sign here. This excerpt belongs to a sample that is enriched for strong results.

The compounds below were run against human ether-à-go-go-related gene (hERG) potassium channel (human, UniProt Q12809) (assay: primary screen, population patch clamp on CHO cells stably expressing hERG; higher = less effect of the substance).
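Further: peak tail current of the secondary pulse compared with the same well before compound.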

Chain of human ether-à-go-go-related gene (hERG) potassium channel (Q12809 whole entry, looked up): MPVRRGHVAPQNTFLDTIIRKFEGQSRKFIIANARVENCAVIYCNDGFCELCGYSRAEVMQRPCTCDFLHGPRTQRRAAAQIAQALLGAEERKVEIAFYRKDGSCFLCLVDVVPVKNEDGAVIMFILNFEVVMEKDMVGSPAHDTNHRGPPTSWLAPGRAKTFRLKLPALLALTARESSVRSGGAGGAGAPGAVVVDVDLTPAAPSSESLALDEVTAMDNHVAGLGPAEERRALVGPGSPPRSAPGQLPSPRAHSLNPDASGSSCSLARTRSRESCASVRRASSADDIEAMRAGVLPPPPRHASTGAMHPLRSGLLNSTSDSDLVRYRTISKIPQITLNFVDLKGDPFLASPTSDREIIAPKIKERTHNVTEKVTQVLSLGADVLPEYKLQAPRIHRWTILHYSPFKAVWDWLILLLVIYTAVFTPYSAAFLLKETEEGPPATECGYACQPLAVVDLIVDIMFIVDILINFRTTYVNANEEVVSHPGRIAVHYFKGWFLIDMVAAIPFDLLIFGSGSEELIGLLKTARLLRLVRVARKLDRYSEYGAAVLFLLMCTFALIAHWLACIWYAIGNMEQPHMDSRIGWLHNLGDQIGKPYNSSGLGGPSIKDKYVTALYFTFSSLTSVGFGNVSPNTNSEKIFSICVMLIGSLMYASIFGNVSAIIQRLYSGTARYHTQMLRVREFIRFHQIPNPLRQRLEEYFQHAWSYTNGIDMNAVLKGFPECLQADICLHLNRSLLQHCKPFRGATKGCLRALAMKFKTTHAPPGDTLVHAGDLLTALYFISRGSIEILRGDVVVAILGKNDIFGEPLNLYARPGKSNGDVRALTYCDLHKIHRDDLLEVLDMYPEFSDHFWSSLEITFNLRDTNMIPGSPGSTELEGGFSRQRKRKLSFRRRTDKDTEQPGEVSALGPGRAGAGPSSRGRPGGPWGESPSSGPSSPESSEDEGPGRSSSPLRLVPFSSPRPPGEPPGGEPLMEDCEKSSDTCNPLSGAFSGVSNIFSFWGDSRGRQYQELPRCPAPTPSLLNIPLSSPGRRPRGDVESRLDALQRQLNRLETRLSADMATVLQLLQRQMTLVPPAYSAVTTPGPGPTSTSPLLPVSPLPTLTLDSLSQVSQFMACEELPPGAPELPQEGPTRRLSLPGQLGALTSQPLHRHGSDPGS

SMILES	hERG current change (%, negative = inhibition) at 10uM [%]
N=c1c(C(=O)NC2CCCC2)cc2c(=O)n3ccccc3nc2n1Cc1ccccc1	-78.6
CC(C)OCCCNC(=O)c1cccs1	-9.39
Cc1ccc(S(=O)(=O)N(CC(=O)N2CCC(C)CC2)c2cccc(C)c2)cc1	-55.1
CCCCCCCNC(=O)COc1ccc2c(c1)C(=O)CC(C)(C)O2	-14.4
O=C(c1ccccn1)N(Cc1ccco1)C1(C(=O)NC2CCCC2)CCCCC1	-5.62
CCC(=O)/C=C1/Sc2ccccc2N1CC	7.66
COc1cccc(OCC(O)CN2CCN(C)CC2)c1.O=C(O)C(=O)O (centres unmarked)	16.2
Cc1ccc(OCC(=O)N2CCN(C(=O)c3ccco3)CC2)cc1	-37.7
CCOc1ccc(CCNC(=O)C2CCN(S(=O)(=O)N3CC(C)CC(C)C3)CC2)cc1OCC (centres unmarked)	20.7
COc1cc2c(cc1OC)C1(CCCC1)CNC2c1cccc([N+](=O)[O-])c1 (centres unmarked)	-43.3
Cc1ccc(CN2CCN(Cc3cnc(C)s3)CC2CCO)cc1 (centres unmarked)	-19.4
COc1ccc(CNCCc2ccc(Cl)cc2)cc1OCc1ccccc1	-75.6
CC(=O)N1CCCc2cc(S(=O)(=O)N(CC(C)C)CC(C)C)ccc21	-50.4
Cc1cccc(NC(=O)[C@@H](CC(C)C)NC(=O)[C@@H]2Cc3ccccc3CN2)c1	-40.7
O=P1(Nc2cccnc2)COc2ccccc2OC1	30.6
CCn1cc(C(=O)NCc2ccccc2)c(=O)c2cc(F)c(N3CCN(C(=O)c4ccco4)CC3)cc21	-39.6
COc1ccc2cc1Oc1ccc(cc1)C[C@H]1c3cc(c(OC)cc3CCN1C)Oc1c(O)c(OC)cc3c1[C@H](C2)N(C)CC3	-47.7
CCc1ccc(S(=O)(=O)NCc2cn3ccccc3n2)s1	-11
Cc1nc2c3ccccc3nc(NNC(=O)CCC(=O)N3CCN(c4ccc(F)cc4)CC3)n2n1	-53.2
Cc1cc2nc(C)n(CCCNC(=O)Nc3ccc(C#N)cc3)c2cc1C	-34
O=C(NCCNS(=O)(=O)c1ccc(C(F)(F)F)cc1)N1CCOCC1	6.84
CC1CN(C(=O)C2CC(=O)N(c3ccc(Cl)cc3)C2)CC(C)O1 (centres unmarked)	-13.3
Cn1c(=O)[nH]c(=O)c2c1nc(Br)n2CCCSc1nc2ccccc2o1	-66.8

SMILES	hERG current change (%, negative = inhibition) at 10uM [%]
CCN(CC)S(=O)(=O)c1ccc(F)c(C(=O)NCCCN2CCOCC2)c1	-11.7
COc1ccccc1NC(=O)CN1CCC(c2nc3ccccc3[nH]2)CC1	-43.6
Cc1ccc(NC(=O)N2CCc3ccccc3C2)cc1C	15.2
CCSc1nnc(NC(=O)C2Cc3ccccc3CN2C(=O)c2ccco2)s1 (centres unmarked)	-10.3
Cc1cccc(OCC(=O)NNC(=O)c2ccc([N+](=O)[O-])cc2)c1	1.5
CC(/C=C/c1ccccc1)=N/NC(=O)c1cc([N+](=O)[O-])cc([N+](=O)[O-])c1	8
O=C(NC1CC2CCCC(C1)N2Cc1ccccc1)c1cccc(Cl)c1 (centres unmarked)	-57.9
O=C(O)c1ccc2cc(-c3ccccc3)[nH]c2c1	-30.8
Cc1sc2nc(CN3CCCC3)nc(N3CCC(C(N)=O)CC3)c2c1C	-3.64
CN1N=C(C(=O)N2CCCC(N3CCN(c4ccc(F)cc4)CC3)C2)CCC1=O (centres unmarked)	2.78
CCOC(=O)N1CCN(C(=O)c2ccc(NS(=O)(=O)c3ccc(F)cc3)cc2)CC1	-1.81
COc1cc(NC2=Nc3cccc4cccc2c34)cc(OC)c1OC	1.72
Cc1nc2ccc(NC(=O)Cc3cccs3)cc2s1	11
COc1cccc(-c2cnc(OC(C)(C)C)nc2OC(C)(C)C)c1	14.7
CN(C)c1ccc(-c2cccc(C3CC=CC4C3C(=O)N(Cc3ccccc3)C4c3ccc4ccccc4c3)c2)cc1 (centres unmarked)	17.5
COc1c2ccccc2c(OC)c2ccccc12	12.9
Cc1c(C(=O)NCc2ccco2)cccc1[N+](=O)[O-]	-6.07
CS(=O)(=O)NCCCCNc1ccc(C(F)(F)F)cc1[N+](=O)[O-]	-56.8
Cc1[nH]n(-c2ccccc2)c(=O)c1C=NCc1ccncc1	-58.1
Cc1nnc(SCC(=O)Nc2nc(-c3ccccc3)cs2)n1N	2.68
CCS(=O)(=O)N1CCCC(C(=O)NC2CCC(C)CC2)C1 (centres unmarked)	6.05
Cc1cc(C(F)(F)F)nn1C(=O)c1cccnc1Cl	-5.15
O=C(CCCNC(=O)/C(=C/c1ccccc1F)NC(=O)c1ccccc1)OCc1ccccc1	-5.02

SMILES	hERG current change (%, negative = inhibition) at 10uM [%]
O=C(NNC(=O)c1cccs1)c1ccc(Cl)c([N+](=O)[O-])c1	-6.26
CCOC(=O)N1CCN(C(=O)C(CC(C)C)NS(=O)(=O)c2ccc(C)cc2)CC1 (centres unmarked)	-4.14
CC(/C=N/NC(=O)c1ccc(Br)cc1)=C\c1ccccc1	-3.38
CC(Oc1ccc(Br)cc1)C(=O)NC1CCN(Cc2ccccc2)CC1 (centres unmarked)	-80.4
Cc1cc(C)n2c(Br)c(CSc3nc4ccccc4o3)nc2n1	-63.9
CCOc1ccc(N2CC(C(=O)N3CCc4ccccc43)CC2=O)cc1 (centres unmarked)	-47.6
CCCCCCCCNC(=O)c1cccnc1SCC(=O)Nc1ccc(OC)cc1OC	5.99
CSCCC(NS(=O)(=O)c1cc(C(=O)O)ccc1Cl)C(=O)O (centres unmarked)	45
COCCn1nc2cc(C(=O)NCc3cc(C(F)(F)F)cc(C(F)(F)F)c3)ccc2c1OC	21.8
COc1ccc(NC(=O)c2ccc(COc3ccccc3)o2)c(OC)c1	-7.06
COc1cc(C(=O)OCC(=O)c2cc(C)n(CC3CCCO3)c2C)cc(OC)c1C (centres unmarked)	-68
COCCNC(=O)CCC1CCN(Cc2cccc(Oc3ccccc3)c2)CC1	-55.3
CCc1nn(-c2cc(Oc3cccc4ccccc34)nc(-c3ccccc3)n2)c(N)c1C#N	23.3
CC(=O)Oc1ccccc1N(C(C)=O)S(=O)(=O)c1ccc2ccccc2c1	7.06
COc1ccccc1CNC(=O)CCc1c(C)nc2cc(-c3ccccc3OC)nn2c1C	-11.5
COc1ccc(NC(=O)CN(C)C(=O)/C=C/c2cn(Cc3ccccc3)nc2-c2cccnc2)cc1	-25.9
c1ccc(Nc2c3c(nc4ncnn24)CCC3)cc1	-54.5
Cc1ccc2nc(NC(=O)c3ccc(Br)o3)sc2c1	20.6
COc1ccc(C(=O)N(Cc2ccccc2)c2ccc(C)cc2)cc1S(=O)(=O)N1CCOCC1	-67.7
FC(F)(F)c1cc(-c2cccs2)nc(N2CCOCC2)n1	1.94
Cl.OC(CNC1CCCC1)COc1ccc(F)cc1 (centres unmarked)	5.27
Cc1ccc(C2(C)NC(=O)N(CC(=O)N3CCN(S(=O)(=O)c4cccs4)CC3)C2=O)cc1 (centres unmarked)	-31.9
CCOc1ccc(C(=S)N2CCN(C)CC2)cc1	-82.2

SMILES	hERG current change (%, negative = inhibition) at 10uM [%]
CC1CCCC(C)N1C(=O)CSc1nnnn1Cc1ccccc1 (centres unmarked)	-3.54
CS(=O)(=O)c1ccc(N2CCN(c3ccccn3)CC2)c([N+](=O)[O-])c1	-55
COc1ccc(NC(=O)NCCCN2CCN(c3ccccc3F)CC2)cc1	-63.6
COc1cc2c(cc1OC)C(c1cccs1)N(C(=O)c1ccncc1)CC2 (centres unmarked)	-66.8
O=C(Nc1ccc(-n2cnnn2)cc1)C1CCCN1C(=O)Nc1ccc(Br)cc1 (centres unmarked)	-79.9
COCC(C)N=C1NN=C(c2cccs2)C(CC(=O)O)S1 (centres unmarked)	20
O=C(O)Cc1nc2nc3c(c(=O)n2[nH]1)CCCC3	16.3
CCC1(C(=O)OC)NC(c2ccco2)C2C(=O)N(c3ccc(F)cc3)C(=O)C21 (centres unmarked)	6.75
Cc1ccc(S(=O)(=O)N(C)C)cc1NC(=O)C1CCCC1	2.05
CN(C)CCCN(CCCNC(=O)/C=N/O)Cc1ccccc1	1.31
CN1CCC(OC(=O)c2cccc(F)c2)CC1.Cl	-0.186
CC(/C=N\NC(=O)CN1CCN(S(=O)(=O)c2ccc(C)cc2)CC1)=C\c1ccccc1	-68.1
Cc1sc2ncnc(NCCN3CCOCC3)c2c1C.O=C(O)C(=O)O	-22.4
CCCN(Cc1ccccc1)C(=S)Nc1ccc(C(C)=O)cc1	-12.1
CCc1noc(C)c1C(=O)NC1CC(C)(C)Cc2c1cnn2-c1ccccc1 (centres unmarked)	5.9
Cc1ccccc1OCCCCN1CCCCC1	12.6
O=C(Cn1ncc2c(=O)oc3ccccc3c21)N1CCC(N2CCCCC2)CC1	-5
CC(C)CC(=O)Nc1ccccc1N1CCN(C(=O)c2ccccc2)CC1	-17.7
COc1ccc2nc(/N=C/c3c(O)n(-c4cccc(Cl)c4)c(=O)[nH]c3=O)sc2c1	2.53
O=C(CSc1nnc(-c2c[nH]c3ccccc23)n1-c1ccc(F)cc1)NCc1ccco1	-22
